In PubChem BioAssay (NCATS):
Results filed as inconclusive are left out. Entries that show only a call come without a potency. Active and inactive are the calls of the source. Calls follow the shape of the dose curve; as a rule, active = well fitted curve in the direction sought with a large enough effect; inconclusive = small, poorly fitted or top-dose-only effect, or another doubt; inactive = no such curve, though single readings can be large; an effect the other way counts as inactive or inconclusive.

How the values were obtained:
[1] = qHTS for Inhibitors of Plasmodium falciparum (GB4) proliferation (AID 504315); also: nearly all actives have a fitted effect of over 50% in size
In short: (§1)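 Parasite growth measured as SYBR Green DNA fluorescence (ex 485, em 535 nm) after overnight lysis following 72 h culture at 37 °C, 0.3% parasitemia, 2.5% hematocrit. Values normalized against DMSO and 0.29 uM artemisinin controls, with plate-stack correction.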

[2] = qHTS for Inhibitors of Plasmodium falciparum (CP250) proliferation (AID 504320)
In short: as §1

[3] = qHTS for Inhibitors of Plasmodium falciparum (7G8) proliferation (AID 504316); also: nearly all actives have a fitted effect of over 65% in size; also: potency is read from the fitted curve at half-maximal effect
In short: as §1

[4] = qHTS for Inhibitors of Plasmodium falciparum (HB3) proliferation (AID 504318); also: nearly all actives have a fitted effect of over 60% in size
In short: as §1

With `C[C@@H]1CC[C@H]2C(=O)N(Cc3ccccc3)C[C@H](O)CN2[C@H]1c1ccc(Br)cc1` as the compound, how does the Potency [1] read?
Its Potency is “inactive”.

What about the Potency [2] of the same compound?
Its Potency is “inactive”.

Which Potency [2] does the source give for `CCCCc1cc2c(cn1)=C(OC(=O)c1ccc(Cl)nc1)C(C)(OC(=O)CC)C(=O)C=2` (centres undefined) here?
Its Potency is “inactive”.

Which Potency [3] does the source give for `O=C1C=CC2(OCCCO2)C(Br)=C1CO` here?
Its Potency is “inactive”.

And the Potency [4]?
Its Potency is “inactive”.

What about the Potency [2] of the same compound?
The Potency was “inactive”.

With `COC(=O)c1ccccc1S(=O)(=O)N1CCc2nc(-c3ccc(OC)cc3C)c3c(c2C1)CO[C@@H](c1ccccc1)C3` as the compound, how does the Potency [2] read?
The Potency was “inactive”.

Which results are given for `CC(=O)OC[C@H]1O[C@H](C#Cc2ccc(C)cc2C)C=C[C@H]1OC(C)=O`?
Potency [3]: 1690 nM (active); Potency [2]: inactive
